Assay outcomes as filed in PubChem BioAssay.
Tau fluor cs: counter-screen for tau fibril formation inhibitors. tau K18 P301L Alexa594 fluorescence, heparin fibrillization. Potency, µM (titrated, usually from 57.7 µM), inactives show at the top dose activity change, negative = decrease. 280,000 tested, 0.93% active. AID 1463; also: nearly all actives have a fitted effect of over 55% in size
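Human K18 P301L tau (15 uM unlabeled plus 0.24 uM Alexa 594-labeled, final) in 100 mM sodium acetate pH 7 was mixed with compound and 20 uM heparin and incubated 6 hr at 37 C.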
Tau ThT inhib: inhibitors of human tau fibril formation, thioflavin T binding; Potency, µM (series often up to 57.4 µM), inactives show at the top dose activity, negative = inhibition, most hits filed as inhibitors; recombinant tau K18 P301L (four-repeat tau fragment), heparin-induced fibrillization, ThT fluorescence; 270,000 tested, 2.1% active; AID 1460; also: nearly all actives have a fitted effect of over 55% in size
Target sequence (P10636 561-689 P618L limits assumed): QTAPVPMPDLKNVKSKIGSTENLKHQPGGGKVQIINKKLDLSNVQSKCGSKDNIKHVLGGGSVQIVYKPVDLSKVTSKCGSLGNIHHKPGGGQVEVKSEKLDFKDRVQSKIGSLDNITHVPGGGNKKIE
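Recombinant human tau K18 fragment […] carrying P301L, 15 uM unlabeled plus 0.24 uM Alexa 594-labeled, was fibrillized with 20 uM heparin in 100 mM sodium acetate pH 7 for 6 hr at 37 C; 30 uM ThT fluorescence read after 1 hr.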
TRb-SRC2 inh: disrupts binding of human TR beta to SRC2 | P10828 | TRbeta-SRC2 peptide binding, fluorescence polarization; receptor liganded with 1 µM T3 | Potency, µM (series often up to 106 µM), without a hit: at the highest dose activity change, negative = inhibition, most hits filed as inhibitors | 280,000 tested, 0.065% active | AID 1469;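 also: plate controls were bound peptide for no effect and peptide without receptor for full effect; nearly all actives have a fitted effect of over 50% in size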
Target sequence (P10828 whole entry, looked up): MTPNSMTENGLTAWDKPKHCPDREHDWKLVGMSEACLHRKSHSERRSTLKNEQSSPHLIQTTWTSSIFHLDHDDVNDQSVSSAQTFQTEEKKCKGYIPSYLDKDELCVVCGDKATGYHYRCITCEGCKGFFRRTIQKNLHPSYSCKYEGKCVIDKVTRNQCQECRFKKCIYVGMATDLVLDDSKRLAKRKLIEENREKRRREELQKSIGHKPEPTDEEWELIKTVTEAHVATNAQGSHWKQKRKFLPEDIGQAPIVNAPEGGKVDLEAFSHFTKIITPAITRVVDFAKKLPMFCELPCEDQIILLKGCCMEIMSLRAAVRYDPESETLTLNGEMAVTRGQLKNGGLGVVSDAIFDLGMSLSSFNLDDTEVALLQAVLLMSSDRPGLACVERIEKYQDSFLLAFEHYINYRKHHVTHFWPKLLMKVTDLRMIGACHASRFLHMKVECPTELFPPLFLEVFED
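Read-out is fluorescence polarization (555 nm excitation, 632 nm emission) of a Texas Red SRC2 coactivator peptide; loss of signal reflects blocked binding to human TRb ligand-binding domain in the presence of 1 uM T3.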
Tau FP inhib: tau fibrillization inhibition (FP); P10636; K18 P301L tau heparin fibrillization, Alexa594 FP, 6 h; Potency, µM (top dose mostly 57.7 µM), inactives show at the top dose activity, negative = inhibition, hits mostly inhibitors; 280,000 tested, 0.39% active; also: nearly all actives have a fitted effect of over 55% in size
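K18 P301L tau (15 uM unlabeled/0.24 uM Alexa 594-labeled, final) + compound + heparin 20 uM final; 100 mM NaOAc pH 7; 6 hr 37 C; ThT 30 uM final added, 1 hr RT; FP ex 555/em 632 nm.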
RGS12 GoLoco inh: inhibitors of human Gai1-RGS12 GoLoco interaction (red fluorophore) | 230,000 tested, 0.44% active | Gai1:RGS12 GoLoco peptide FP, rhodamine, 10 min | Potency, µM (doses to about 61.6 µM), for inactives: at the highest dose activity, negative = inhibition, usual class: inhibitors | P63096; active = well fitted inhibition curve with a large enough effect, not every such curve was filed as active; inactive = no such curve, though single readings can be large or run the other way; also: nearly all actives have a fitted effect of over 30% in size
TR SRC2 fluor cs: alters Texas Red total fluorescence, flagging assay interference. 280,000 tested, 0.29% active. Potency, µM (top dose mostly 106 µM), for inactives: top-dose fluorescence change, negative = quenching. AID 1479. TRb/SRC2 Texas Red total fluorescence interference; active = well fitted curve in either direction with a large enough effect; inconclusive = small, poorly fitted or top-dose-only effect
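Human TRβ ligand-binding domain (0.6 uM) and Texas Red SRC2 peptide (20 nM) in Tris buffer with 1 uM T3 and 5% DMSO were incubated with pinned compound for 5 hr at ambient temperature. Total fluorescence was computed as S + 2P (555/632 nm).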
* = called active by the depositor; [ ] = another dose, or the depositor's remark. The list is not random: actives were taken first. Their share in the collection is about 3.2%. Unless noted, calls follow the shape of the dose curve; as a rule, active = well fitted curve in the direction sought with a large enough effect; inconclusive = small, poorly fitted or top-dose-only effect, or another doubt; inactive = no such curve, though single readings can be large; an effect the other way counts as inactive or inconclusive. Unless noted, % is scaled to controls: 0 for no effect and ±100 for the full control effect; potency is read from the fitted curve at half-maximal effect.

Screening CC(=O)n1c(COS(C)(=O)=O)nc2ccccc21 returned RGS12 GoLoco inh 1%[14.2 µM].
For COc1ccccc1Nc1nc(C)cs1 the results were Tau fluor cs inconclusive, Tau ThT inhib 22µM*, TRb-SRC2 inh 8%, Tau FP inhib inconclusive, RGS12 GoLoco inh 0% and TR SRC2 fluor cs 0%.
For COc1ccc(-c2noc(CSc3nnc(Cc4ccccc4)n3-c3ccccc3)n2)cc1OC the results were Tau fluor cs -29%, Tau ThT inhib inconclusive, TRb-SRC2 inh -23%[53 µM], Tau FP inhib 4% and TR SRC2 fluor cs 0.28µM*[quencher].
`O=C(N/N=C/c1ccccn1)c1sc2ccccc2c1Cl` gave Tau fluor cs inconclusive, Tau ThT inhib inconclusive, TRb-SRC2 inh 0%, Tau FP inhib -8%, RGS12 GoLoco inh 13% and TR SRC2 fluor cs -3%.
For COc1cccc(Cn2c(=O)c(-c3ccc(Cl)cc3)nc3cnc(OC)nc32)c1 the results were RGS12 GoLoco inh -4%.
OCC(O)CS (stereo unspecified) was read as TRb-SRC2 inh -5%, RGS12 GoLoco inh -51% and TR SRC2 fluor cs -2%.
Screening O=Cc1s/c(=N\S(=O)(=O)c2ccccc2)n(CCCCl)c1Cl returned Tau fluor cs -12%, Tau ThT inhib 28µM*, TRb-SRC2 inh -1%, Tau FP inhib inconclusive, RGS12 GoLoco inh 12% and TR SRC2 fluor cs 0%.
`Cn1cccc1/C=C1\SC(=S)N(NC(=O)c2ccccc2Cl)C1=O` gave Tau fluor cs -26%, Tau ThT inhib 11µM*, TRb-SRC2 inh 3%, Tau FP inhib 5%, RGS12 GoLoco inh 5% and TR SRC2 fluor cs -1%.
`COc1ccc2[nH]cc(CCNc3ncncc3-c3ccccc3C)c2c1` gave RGS12 GoLoco inh 2%.
Screening Clc1ccc(-c2nc3cnccn3c2Nc2ccc3c(c2)OCO3)cc1 returned Tau fluor cs 14µM*[quencher], Tau ThT inhib inconclusive, TRb-SRC2 inh 3%, Tau FP inhib inconclusive, RGS12 GoLoco inh -15% and TR SRC2 fluor cs -1%.
O=C(CN1C(=O)NC(Cc2c[nH]c3ccccc23)C1=O)Nc1cccc(S(=O)(=O)N2CCCC2)c1 (stereo unspecified) was read as Tau fluor cs -3%, Tau ThT inhib inconclusive, TRb-SRC2 inh 2%, Tau FP inhib -4%, RGS12 GoLoco inh -27% and TR SRC2 fluor cs -2%.
CC1=NN(c2ccc(Cl)cc2)C(=O)/C1=C\c1cccn1-c1ccc(S(N)(=O)=O)cc1 was read as Tau fluor cs 11µM*[quencher], Tau ThT inhib 7.1µM*, TRb-SRC2 inh 5%, Tau FP inhib 11%, RGS12 GoLoco inh 1% and TR SRC2 fluor cs -9%.
Screening COc1cccc(Cn2c(=O)c(-c3cccs3)nc3cnc(N4CCNCC4)nc32)c1 returned RGS12 GoLoco inh 12%.
Screening CC(C)c1cc(C(C)C)c(S(=O)(=O)Nc2cccc3cccnc23)c(C(C)C)c1 returned TRb-SRC2 inh -10% and TR SRC2 fluor cs -2%.
`CSc1ccc(C(=O)C2CCCN(C(=O)c3ccc4c(c3)no[n+]4[O-])C2)cc1` (stereo unspecified) gave Tau fluor cs inconclusive, Tau ThT inhib 28µM*, TRb-SRC2 inh -2%, Tau FP inhib inconclusive, RGS12 GoLoco inh 9% and TR SRC2 fluor cs 1%.
For CCCc1cc(C(=O)Cc2ccc(C(=O)OCC)o2)c(O)cc1O the results were Tau fluor cs inconclusive, Tau ThT inhib inconclusive, TRb-SRC2 inh 13%, Tau FP inhib 7%, RGS12 GoLoco inh 252% and TR SRC2 fluor cs 3%.
For COc1ccc2nc3c(cc2c1)Cc1ccccc1-3 the results were Tau fluor cs inconclusive, Tau ThT inhib inconclusive, TRb-SRC2 inh 5%, Tau FP inhib 1%, RGS12 GoLoco inh 6% and TR SRC2 fluor cs -4%.
Screening Cc1ccc(/C=C2/SC(=O)NC2=S)o1 returned Tau fluor cs inconclusive, Tau ThT inhib 4.5µM*, TRb-SRC2 inh -25%, Tau FP inhib 10µM*, RGS12 GoLoco inh 5µM* and TR SRC2 fluor cs -12%.
CSc1nc2ccc(NS(=O)(=O)c3ccccc3F)cc2s1 was read as Tau fluor cs -11%, Tau ThT inhib -5%, TRb-SRC2 inh -4%, Tau FP inhib 3%, RGS12 GoLoco inh -4% and TR SRC2 fluor cs -4%.
NCCCCCCCCCCCC(=O)O was read as TRb-SRC2 inh 3%[201 µM] and TR SRC2 fluor cs -6%[201 µM].
For O=c1c2c([N+](=O)[O-])cc([N+](=O)[O-])cc2sn1-c1ccc(Br)cc1 the results were Tau fluor cs inconclusive, Tau ThT inhib 14µM*, TRb-SRC2 inh 4%, Tau FP inhib 22µM*, RGS12 GoLoco inh 5µM* and TR SRC2 fluor cs 5%.
`CSc1nsc(/C=C/Nc2ccc(C(=O)O)cc2)c1C#N` gave Tau fluor cs -25%, Tau ThT inhib inconclusive, TRb-SRC2 inh 4%, Tau FP inhib -5%, RGS12 GoLoco inh 15% and TR SRC2 fluor cs -1%.
`COc1ccc(-c2ccc3c(N)c(C(=O)Nc4ccc(C)cc4C)sc3n2)cc1OC` gave Tau fluor cs 8.9µM*[quencher], Tau ThT inhib inconclusive, TRb-SRC2 inh -1%, Tau FP inhib 5% and TR SRC2 fluor cs -2%.
For COc1ccc(/C=C/C(=O)c2ccc(C)s2)cc1 the results were Tau fluor cs -21%, Tau ThT inhib inconclusive, TRb-SRC2 inh -4%, Tau FP inhib -1%, RGS12 GoLoco inh 2% and TR SRC2 fluor cs -4%.
Screening Cc1ccc2c(c1)N(C(=O)N1CCC(C(=O)NC3CCCCCC3)CC1)CCO2 returned Tau fluor cs inconclusive, Tau ThT inhib -10%, TRb-SRC2 inh 1%, Tau FP inhib 6% and TR SRC2 fluor cs -15%.
`Cc1noc(NS(=O)(=O)c2ccc(NC(=O)Nc3ccc(Cl)c(Cl)c3)cc2)c1C` gave Tau fluor cs 11µM*[quencher], Tau ThT inhib inconclusive, TRb-SRC2 inh -7%, Tau FP inhib inconclusive, RGS12 GoLoco inh 18% and TR SRC2 fluor cs -11%.
C=CCOC(=O)N[C@H](c1ccccc1)C(C(C)=O)C(C)=O was read as Tau fluor cs -10%, Tau ThT inhib -9%, TRb-SRC2 inh 3%, Tau FP inhib -5%, RGS12 GoLoco inh 0% and TR SRC2 fluor cs -1%.
For OC[C@@H]1[C@@H](c2ccccc2)C(c2cccc(Cl)c2)=NN1c1ccccc1 the results were Tau fluor cs 18µM*[quencher], Tau ThT inhib inconclusive, TRb-SRC2 inh -2%, Tau FP inhib inconclusive, RGS12 GoLoco inh 14%[88.7 µM] and TR SRC2 fluor cs -6%.
